Activity calls are given as the source filed them. No rule for the calls is given here.

In the first assay the target is Cellular tumor antigen p53 (Homo sapiens) (UniProt P04637). The assay is described as follows: GFP-p53 level modulators in HPV16+ cells – imaging, known kinase inhibitor set, EGFP/DsRed ratio (AID 1053116).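 Also: test concentration not given here; cells exposed to compounds for 24 h at 37 °C before reading.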 Conditions: GFP-p53 stability, stronger effect = higher value; EGFP object count: measured here: GFP-p53 positive objects count.
Chain of Cellular tumor antigen p53 (Homo sapiens) (P04637 whole entry, looked up): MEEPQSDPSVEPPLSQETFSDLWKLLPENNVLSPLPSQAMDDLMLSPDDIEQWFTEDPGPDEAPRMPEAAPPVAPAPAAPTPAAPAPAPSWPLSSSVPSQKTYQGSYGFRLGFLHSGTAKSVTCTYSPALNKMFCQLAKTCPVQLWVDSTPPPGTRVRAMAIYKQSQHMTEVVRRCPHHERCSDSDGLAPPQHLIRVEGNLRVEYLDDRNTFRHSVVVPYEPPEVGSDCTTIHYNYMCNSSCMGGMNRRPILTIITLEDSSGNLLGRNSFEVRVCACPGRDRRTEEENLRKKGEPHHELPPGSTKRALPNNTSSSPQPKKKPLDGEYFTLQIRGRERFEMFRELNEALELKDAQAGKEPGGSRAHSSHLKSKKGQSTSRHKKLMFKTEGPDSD
With `COc1ccccc1-c1cc(/C=C2\C(=O)Nc3ncc(Br)cc32)cc(Br)c1O`, the EGFP/DsRed ratio is 0.142 (inactive) and the EGFP object count came out at 1.
As to `CS(=O)(=O)CCNCc1cc(-c2cc3c(Nc4ccc(OCc5cccc(F)c5)c(Cl)c4)ncnc3s2)cs1`, the EGFP object count was 4.5 and the EGFP/DsRed ratio is 0.11 (inactive).
Taken in the same sequence, the figures for `CCCN1CCCC(c2ccc(Nc3nc(Nc4cc(F)ccc4C(N)=O)c4cc[nH]c4n3)c(OC)c2)C1` (stereo not drawn) were 50.5 and 0.576 (inactive).
Taken in the same sequence, the figures for `COc1ccc2ncn(-c3cc(O[C@H](C)c4ccccc4C(F)(F)F)c(C(N)=O)s3)c2c1` were 7.5 and 0.176 (inactive).
For `Nc1nc(-c2ccc(F)cc2)c(-c2ccc3ncccc3n2)s1`, the EGFP object count stood at 6 and the EGFP/DsRed ratio is 0.152 (inactive).
Taken in the same sequence, the figures for `Cc1ccc2[nH]c(O)c(N=Nc3ccc(S(N)(=O)=O)cc3)c2c1` were 5 and 0.439 (inactive).
The like results for `O=S1CCN(Cc2ccc(-c3ccc4ncnc(Nc5ccc(OCc6ccccc6)c(Cl)c5)c4c3)o2)CC1` were, in that order, 5 and 0.0559 (inactive).
Taken in the same sequence, the figures for `CCn1c(-c2nonc2N)nc2c(C#CC(C)(C)O)ncc(OCC3CCNCC3)c21` were 13 and 0.169 (inactive).
On to `COc1ccc2ncnc(Nc3ccc(OCc4ccccc4)cc3)c2c1`, for which the EGFP object count was found to be 4 and the EGFP/DsRed ratio is 0.134 (inactive).
For the compound `COc1cc(/C=N/Nc2ncnc3c2cnn3C(C)C)ccc1O`, the EGFP object count came to 6.5 and the EGFP/DsRed ratio is 0.127 (inactive).
Take `COc1ccc(-c2ccncc2)cc1C(N)=O`: the EGFP/DsRed ratio was 0.12 (inactive) and the EGFP object count stood at 4.
The like results for `COc1ccc(-c2coc3ncnc(N)c23)cc1` were, in that order, 0.227 (inactive) and 4.
The like results for `CCNC(=O)O[C@H]1CN[C@H](C#Cc2cc3ncnc(Nc4ccc(OCc5cccc(F)c5)c(Cl)c4)c3s2)C1` were, in that order, 0.233 (inactive) and 5.5.
For the compound `Fc1ccc(Nc2nccc(-c3c(-c4ccc(C(F)(F)F)cc4)nn4ncccc34)n2)cc1F`, the EGFP/DsRed ratio is 0.0976 (inactive) and the EGFP object count was determined as 5.5.
The like results for `CCn1c(-c2nonc2N)nc2c(C#CC(C)(C)O)nc(OC[C@H](N)c3ccccc3)cc21` were, in that order, 0.207 (inactive) and 7.5.
The like results for `Cc1nnc(-c2ccc(C)c(-c3ccc(C(=O)Nc4cccc(C#N)c4)cc3)c2)o1` were, in that order, 0.0236 (inactive) and 1.5.
Taken in the same sequence, the figures for `Oc1cccc(-c2nc(-c3ccccc3)[nH]c2-c2ccncc2)c1` were 0.0183 (inactive) and 2.5.
In the case of `COc1ccc(-c2cc3c(N)ncnc3o2)cc1`, the EGFP/DsRed ratio was 0.215 (inactive) and the EGFP object count came to 6.5.
Taken in the same sequence, the figures for `NS(=O)(=O)c1ccc(N=Nc2c(O)[nH]c3ccc(-c4cnco4)cc23)cc1` were 0.401 (inactive) and 10.
For the compound `NS(=O)(=O)c1cccc(-c2ccc3c(NC(=O)C4CC4)n[nH]c3c2)c1`, the EGFP/DsRed ratio was 0.0329 (inactive) and the EGFP object count came to 4.
For `COc1cc(N2CCN(C(C)C)CC2)ccc1Nc1nc(Nc2ccc(F)cc2C(N)=O)c2cc[nH]c2n1`, the EGFP/DsRed ratio is 0.221 (inactive) and the EGFP object count was found to be 4.
The like results for `CC(C)=Cc1cccc2[nH]c(O)c(N=Nc3ccc(S(N)(=O)=O)cc3)c12` were, in that order, 0.593 (inactive) and 21.5.
The like results for `Cc1ccc2c(-c3ccnc(Nc4ccccc4)n3)c(-c3ccc(F)cc3)nn2n1` were, in that order, 0.152 (inactive) and 6.
The like results for `Cc1c2ccc(N(C)c3ccnc(Nc4cccc(S(N)(=O)=O)c4)n3)cc2nn1C` were, in that order, 0.0613 (inactive) and 3.5.
`CNC(=O)c1cncc(/C=C/c2ccccc2Cl)c1`: the EGFP object count is 6.5 and the EGFP/DsRed ratio is 0.185 (inactive).
The like results for `COc1cc2ncnc(Nc3ccc(C)c(O)c3)c2cc1OC` were, in that order, 6 and 0.129 (inactive).
Taken in the same sequence, the figures for `CC(C)c1ccc2c(N=Nc3ccc(S(N)(=O)=O)cc3)c(O)[nH]c2c1` were 4 and 0.177 (inactive).

System in a further assay: not listed separately
Briefly: inducers of IRF3 signaling, differentiated THP-1 – cell-based, PMA-stimulated THP-1, luminescence (AID 1053176). The conditions noted are these: PMA-differentiated THP-1, IRF3 reporter luminescence; stronger effect = higher value.
Take `COc1ccc2cc(-c3c(-c4ccncc4)nc(-c4ccc(S(C)=O)cc4)n3C)ccc2c1` (stereo not drawn): the fraction signal was -0.0035 (inactive).
Same read-out and setting: the value for `COc1ccc2cc(-c3c(-c4ccncc4)nc(-c4ccc(S(C)(=O)=O)cc4C)n3C)ccc2c1` was 0.0025 (inactive); that for `CN(C)CCCn1c(-c2nonc2N)nc2cnccc21` was -0.0015 (inactive).
The same measure, in the same setting: the value for `CN1CCC(n2cnc(-c3ccc(F)cc3)c2-c2ccnc(Nc3ccccc3)n2)CC1` was 0.005 (inactive); that for `CCS(=O)(=O)c1ccc(OC)c(Nc2ncc(-c3cccc(-c4ccccc4F)c3)o2)c1` was 0.0015 (inactive).
For `COC(=O)Nc1nc2ccc(Oc3ccc(NC(=O)Nc4cccc(C(=O)O)c4)cc3)cc2[nH]1`, the fraction signal is -0.002 (inactive).
Regarding `COC(=O)Nc1nc2ccc(S(=O)(=O)c3ccc(NC(=O)Nc4cc(C(F)(F)F)ccc4F)cc3)cc2[nH]1`, the fraction signal was 0 (inactive).
Still for that read-out and setting: the value for `COc1c(C(N)=O)cc(-c2ccc(Cl)cc2)cc1-c1ccc(S(N)(=O)=O)cc1` was -0.003 (inactive).
The same measure, in the same setting: the value for `CN(C)CCNC(=O)Nc1ccc(N(C)c2ccnc(Nc3ccc(CS(C)(=O)=O)cc3)n2)cc1` was 0.0045 (inactive); that for `FC(F)(F)c1cccc(-c2nn3ncccc3c2-c2ccnc(Nc3ccc4c(c3)OCCO4)n2)c1` was 0.007 (inactive); that for `COc1cc(N2CCN(C(C)C)CC2)ccc1Nc1nc(Nc2cccc3ncccc23)c2cc[nH]c2n1` was -0.0005 (inactive).
Still for that read-out and setting: the value for `NS(=O)(=O)c1ccc(NC2CC(c3cccc(O)c3)NN2)cc1` (stereo not drawn) was -0.0035 (inactive); that for `COc1ccccc1-c1cc(/C=C2\C(=O)Nc3ncc(Br)cc32)cc(Br)c1O` was 0.0015 (inactive).
Regarding `CS(=O)(=O)CCNCc1cc(-c2cc3c(Nc4ccc(OCc5cccc(F)c5)c(Cl)c4)ncnc3s2)cs1`, the fraction signal is -0.0035 (inactive).
Same read-out and setting: the value for `CCCN1CCCC(c2ccc(Nc3nc(Nc4cc(F)ccc4C(N)=O)c4cc[nH]c4n3)c(OC)c2)C1` (stereo not drawn) was -0.003 (inactive); that for `COc1ccc2ncn(-c3cc(O[C@H](C)c4ccccc4C(F)(F)F)c(C(N)=O)s3)c2c1` was 0.0035 (inactive).
On the same count and under the same terms, the value for `Nc1nc(-c2ccc(F)cc2)c(-c2ccc3ncccc3n2)s1` was -0.002 (inactive); that for `Cc1ccc2[nH]c(O)c(N=Nc3ccc(S(N)(=O)=O)cc3)c2c1` was -0.0055 (inactive).
The same measure, in the same setting: the value for `O=S1CCN(Cc2ccc(-c3ccc4ncnc(Nc5ccc(OCc6ccccc6)c(Cl)c5)c4c3)o2)CC1` was -0.0035 (inactive); that for `CCn1c(-c2nonc2N)nc2c(C#CC(C)(C)O)ncc(OCC3CCNCC3)c21` was 0.002 (inactive); that for `COc1ccc2ncnc(Nc3ccc(OCc4ccccc4)cc3)c2c1` was -0.023 (inactive).
Consider `COc1cc(/C=N/Nc2ncnc3c2cnn3C(C)C)ccc1O`, for which the fraction signal is -0.006 (inactive).
Same read-out and setting: the value for `COc1ccc(-c2ccncc2)cc1C(N)=O` was -0.004 (inactive); that for `COc1ccc(-c2coc3ncnc(N)c23)cc1` was 0.002 (inactive).
Same read-out and setting: the value for `CCNC(=O)O[C@H]1CN[C@H](C#Cc2cc3ncnc(Nc4ccc(OCc5cccc(F)c5)c(Cl)c4)c3s2)C1` was -0.003 (inactive); that for `Fc1ccc(Nc2nccc(-c3c(-c4ccc(C(F)(F)F)cc4)nn4ncccc34)n2)cc1F` was 0.008 (inactive); that for `CCn1c(-c2nonc2N)nc2c(C#CC(C)(C)O)nc(OC[C@H](N)c3ccccc3)cc21` was -0.0025 (inactive).
Still for that read-out and setting: the value for `Cc1nnc(-c2ccc(C)c(-c3ccc(C(=O)Nc4cccc(C#N)c4)cc3)c2)o1` was -0.004 (inactive).
Turning to `Oc1cccc(-c2nc(-c3ccccc3)[nH]c2-c2ccncc2)c1`, the fraction signal was 0.0025 (inactive).
The same measure, in the same setting: the value for `COc1ccc(-c2cc3c(N)ncnc3o2)cc1` was -0.014 (inactive).
The same measure, in the same setting: the value for `NS(=O)(=O)c1ccc(N=Nc2c(O)[nH]c3ccc(-c4cnco4)cc23)cc1` was 0.0025 (inactive); that for `NS(=O)(=O)c1cccc(-c2ccc3c(NC(=O)C4CC4)n[nH]c3c2)c1` was -0.0015 (inactive); that for `COc1cc(N2CCN(C(C)C)CC2)ccc1Nc1nc(Nc2ccc(F)cc2C(N)=O)c2cc[nH]c2n1` was 0.001 (inactive).
Still for that read-out and setting: the value for `CC(C)=Cc1cccc2[nH]c(O)c(N=Nc3ccc(S(N)(=O)=O)cc3)c12` was 0 (inactive).
For `Cc1ccc2c(-c3ccnc(Nc4ccccc4)n3)c(-c3ccc(F)cc3)nn2n1`, the fraction signal is -0.0025 (inactive).
On the same count and under the same terms, the value for `Cc1c2ccc(N(C)c3ccnc(Nc4cccc(S(N)(=O)=O)c4)n3)cc2nn1C` was 0.0015 (inactive); that for `CNC(=O)c1cncc(/C=C/c2ccccc2Cl)c1` was 0.0005 (inactive); that for `COc1cc2ncnc(Nc3ccc(C)c(O)c3)c2cc1OC` was 0.0075 (inactive).
The same measure, in the same setting: the value for `CC(C)c1ccc2c(N=Nc3ccc(S(N)(=O)=O)cc3)c(O)[nH]c2c1` was -0.0065 (inactive).

Source of the values: PubChem BioAssay.
